Out of some 5,600 compounds screened, about 390 (7%) showed an effect of 50% or more. The full list was thinned out, with strong results kept by preference.
Target: T1, Protein deacetylase HDAC6 (Homo sapiens) (UniProt Q9UBN7)
T1 sequence (whole entry): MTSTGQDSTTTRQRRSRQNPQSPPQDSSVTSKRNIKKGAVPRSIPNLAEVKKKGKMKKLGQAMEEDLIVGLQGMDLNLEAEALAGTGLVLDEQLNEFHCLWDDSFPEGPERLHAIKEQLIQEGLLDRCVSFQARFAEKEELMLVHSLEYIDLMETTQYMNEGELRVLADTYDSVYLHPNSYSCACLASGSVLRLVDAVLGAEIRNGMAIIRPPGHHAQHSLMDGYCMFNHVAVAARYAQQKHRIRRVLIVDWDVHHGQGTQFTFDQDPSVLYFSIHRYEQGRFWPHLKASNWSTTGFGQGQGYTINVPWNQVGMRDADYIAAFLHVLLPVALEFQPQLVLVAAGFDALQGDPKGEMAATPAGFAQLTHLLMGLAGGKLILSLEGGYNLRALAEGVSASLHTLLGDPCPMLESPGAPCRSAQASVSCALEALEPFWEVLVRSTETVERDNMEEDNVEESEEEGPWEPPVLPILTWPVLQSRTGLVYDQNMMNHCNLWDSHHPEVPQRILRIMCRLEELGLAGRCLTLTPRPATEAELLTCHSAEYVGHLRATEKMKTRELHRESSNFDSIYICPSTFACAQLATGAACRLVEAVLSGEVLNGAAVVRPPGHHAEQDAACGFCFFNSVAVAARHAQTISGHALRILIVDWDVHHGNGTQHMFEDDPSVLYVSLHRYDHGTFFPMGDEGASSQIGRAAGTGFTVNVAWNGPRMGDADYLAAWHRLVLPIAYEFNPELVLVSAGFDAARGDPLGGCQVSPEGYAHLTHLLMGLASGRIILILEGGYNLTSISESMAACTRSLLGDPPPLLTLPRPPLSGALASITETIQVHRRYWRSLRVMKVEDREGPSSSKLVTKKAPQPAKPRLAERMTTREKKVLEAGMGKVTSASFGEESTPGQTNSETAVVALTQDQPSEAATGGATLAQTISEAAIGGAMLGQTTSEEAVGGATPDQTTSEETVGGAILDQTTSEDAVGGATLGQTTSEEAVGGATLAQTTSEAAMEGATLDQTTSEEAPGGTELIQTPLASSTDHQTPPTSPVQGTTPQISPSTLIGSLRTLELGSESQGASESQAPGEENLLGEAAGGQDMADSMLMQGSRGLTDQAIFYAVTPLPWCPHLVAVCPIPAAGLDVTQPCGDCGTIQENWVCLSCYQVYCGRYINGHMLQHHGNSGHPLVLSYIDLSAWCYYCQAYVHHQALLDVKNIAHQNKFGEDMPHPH
Settings: at 10 µM

SMILES	inhibition [%]
O=C(CN1CCN(C(=O)c2ccco2)CC1)Nc1cc(C(F)(F)F)ccc1Cl	18.3
Nc1ncnc2c1ncn2[C@@H]1O[C@H](C[C@@H](N)CC[C@H](N)C(=O)O)[C@@H](O)[C@H]1O	-9.09
OC[C@H]1O[C@@H]2O[C@H]3[C@H](O)[C@@H](O)[C@@H](O[C@H]4[C@H](O)[C@@H](O)[C@@H](O[C@H]5[C@H](O)[C@@H](O)[C@@H](O[C@H]6[C@H](O)[C@@H](O)[C@@H](O[C@H]7[C@H](O)[C@@H](O)[C@@H](O[C@H]8[C@H](O)[C@@H](O)[C@@H](O[C@H]1[C@H](O)[C@H]2O)O[C@@H]8CO)O[C@@H]7CO)O[C@@H]6CO)O[C@@H]5CO)O[C@@H]4CO)O[C@@H]3CO	-4.02
NCCNc1ccc(NCCN)c2c1C(=O)c1ccncc1C2=O	98.7
Nn1cnc2cc3ccccc3cc2c1=O	17.4
Cc1noc(-c2ccc(-c3ccc(CC(=O)O)cc3)cc2)c1NC(=O)O[C@H](C)c1ccccc1	15.4
COc1cc(C[C@H](C)[C@H](C)Cc2ccc3c(c2)OCO3)ccc1O	0.28
O=c1cc(-c2ccccc2)oc2cc(O)c(O)c(O)c12	99.6
COc1cc([C@H]2Oc3cc([C@H]4Oc5cc(O)cc(O)c5C(=O)[C@@H]4O)ccc3O[C@@H]2CO)ccc1O	15.7
CC(=O)N[C@@H](CSC/C=C(\C)CC/C=C(\C)CCC=C(C)C)C(=O)O	19.5
Nc1nc2c(c(N3CCNCC3)n1)CCC1=C2[C@@H]2CCCC[C@@H]2O1	-3.26
C=C1/C(=C\C=C2/CCC[C@]3(C)[C@@H]([C@H](C)CCCC(C)C)CC[C@@H]23)C[C@@H](O)C[C@@H]1O	-2.44
C[C@@H]1O[C@@H](O[C@H]2[C@H](Oc3cc(O)c4c(c3)O[C@H](c3ccc(O)cc3)CC4=O)O[C@H](CO)[C@@H](O)[C@@H]2O)[C@H](O)[C@H](O)[C@H]1O	11.8
CCCCCCCCNC(=O)/C(C#N)=C/c1cn(CCCN(C)C)c2ccccc12	7.03
Cc1ccccc1C(=O)c1ccc(Nc2ccc(Br)cc2N)cc1Cl	3.48
O=C1c2cccc(O)c2C(=O)c2c(O)cccc21	55.5
Cc1cc(O)c(C(C)C)cc1Cl	35.2
Cc1ccc2c(=O)c3ccccc3n(CCCN)c2c1C	6.54
COc1cccc(OCCCN)c1-c1cc(Nc2cnc(C#N)cn2)n[nH]1	-3.28
COc1cc2ncnc(Nc3ccc(Oc4ccccc4)cc3)c2cc1OC	1.72
CCc1c(-c2ccccc2)c(-c2ccccc2)nn1-c1ccccc1-c1cccc(OCC(=O)O)c1	10.2
Nc1ncnc2c1c(COc1cccc(Cl)c1)nn2C1CCOCC1	-8.17
Nc1ccc2ncnc(NCCc3ccc(Oc4ccccc4)cc3)c2c1	58
O=C(/C=C/c1ccccc1)NCCO	81.5
Nc1ncnc(Nc2ccc(Cl)cc2)n1	74.5
O=C(NC1CCC1)c1ccc(C#Cc2cccc(F)c2)nc1	53.6
O=C(NC1CCN(Cc2ccccc2)CC1)c1ccc(I)cc1	21.3

SMILES	inhibition [%]
COc1ccccc1CC(=N)N1C[C@@H]2C(=O)CCC(c3ccccc3)(c3ccccc3)[C@@H]2C1	5.85
O=C(O)CC(O)C(=O)O (stereo not drawn)	3.05
COc1cc(N)c(Cl)cc1C(=O)CCC1CCN(CCNS(C)(=O)=O)CC1	-6.48
COC(=O)Nc1nc2cc(SC(C)C)ccc2[nH]1	79.4
CSc1ccc2c(c1)N(CCC1CCCCN1C)c1ccccc1S2 (stereo not drawn)	21.9
CN(C)C(=N)NCCC[C@H](N)C(=O)O	23.2
CN(C)CCN(Cc1cccs1)c1ccccn1	11.5
CC(=C\c1ccc(Cl)cc1)/C(C)=N/O	2.85
O=C(O)c1cc([N+](=O)[O-])ccc1NCCCc1ccccc1	109
Cc1cc(C)c2c(N)c(C(=O)NCc3ccc(Cl)cc3)sc2n1	16.5
CCCCCCN(CCCCCC)C(=O)Cc1c(-c2ccc(F)cc2)[nH]c2ccccc12	0.87
O=C(Nc1ccccc1)c1cc([N+](=O)[O-])ccc1Cl	-6.48
N=C(N)S/C=C\C(=O)O	6.84
CCOC(=O)c1ccc(C#Cc2ccc3c(c2)C(C)(C)CCS3)nc1	22.8
c1ccc2c(Oc3nc(Nc4ccc(N5CCOCC5)cc4)c4ncn(C5CCCCC5)c4n3)cccc2c1	2.11
O=C(c1ccc(F)cc1)N1CCC[C@H](c2nc(-c3ccc(F)cc3)no2)C1	10.8
CCCn1c(=O)[nH]c2nc(-c3ccc(S(=O)(=O)N4CCN(c5ccc(Cl)cc5)CC4)cc3)[nH]c2c1=O	3.66
C=CCN1CCN(c2nc3ccccc3nc2C#N)CC1	32.5
CN(C)Cc1c(C(=O)NCCOc2ccc(C(=O)NO)cc2)oc2ccccc12	102
Clc1ccc2nsnc2c1NC1=NCCN1	-9.25
CC(N)(C(=O)O)c1ccc(-c2nnn[nH]2)cc1 (stereo not drawn)	-2
Nc1nc(Nc2ccc(S(N)(=O)=O)cc2)nn1C(=O)c1c(F)cccc1F	38.5
CCC(c1ccccc1)c1c(O)c2ccccc2oc1=O (stereo not drawn)	16.2
CCc1cc2c(c(CC)n1)CCC(=O)N2Cc1ccc(-c2ccccc2-c2nnn[nH]2)cc1	0.45
CN1CCN(c2ccc(/C=C(\C#N)c3ccccc3Br)cc2)CC1	-8.48
COc1cc2c(cc1NS(=O)(=O)c1ccc(Br)cc1C)n(C)c(=O)n2C	19.4
